Measurements reported in PubChem BioAssay (NCI).
Compounds without any hit were thinned out: in the full panel of roughly 79,000, 15% have a hit. Calls of active or inactive are those of the source. Rule as the data show it: active = growth inhibition above about 70%; inactive = the rest.

Tests used:
[1] = NCI Yeast Anticancer Drug Screen. Data for the wt2 strain (AID 169);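 also: 0% = growth of vehicle-treated yeast cultures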; conditions: S. cerevisiae wt2 strain growth inhibition, active compounds read high
How it was run: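 The panel's yeast strains carry defined changes in DNA repair or cell cycle genes. Each strain is grown with compound, and growth loss is scored relative to vehicle.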

[2] = NCI Yeast Anticancer Drug Screen. Data for the mlh1 strain (AID 171);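 also: 0% = growth of vehicle-treated control cultures of the same strain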; conditions: S. cerevisiae mlh1 strain growth inhibition, active compounds read high
How it was run: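 Inhibition values reflect reduced yeast growth in the presence of compound, referenced to vehicle controls, using a strain chosen for its alteration in DNA repair or cell cycle control.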

[3] = NCI Yeast Anticancer Drug Screen. Data for the sgs1 strain (AID 173);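 also: 0% = growth of vehicle-only control cultures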; conditions: S. cerevisiae sgs1 mutant, active compounds read high
How it was run: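 Vehicle-treated cultures served as reference for growth inhibition of a yeast strain altered in DNA damage repair or cell cycle control after compound exposure.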

[4] = NCI Yeast Anticancer Drug Screen. Data for the mlh1 rad18 strain (AID 175); conditions: S. cerevisiae mlh1 rad18 strain growth inhibition, active compounds read high
How it was run: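 Inhibition values reflect reduced growth of mutant yeast versus vehicle-treated controls following compound exposure; the mutations affect DNA damage repair.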

[5] = NCI Yeast Anticancer Drug Screen. Data for the rad18 strain (AID 177); conditions: S. cerevisiae rad18 mutant growth inhibition, active compounds read high
How it was run: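 Steps: expose repair-mutant yeast to compound; measure growth; express as inhibition relative to vehicle control.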

[6] = NCI Yeast Anticancer Drug Screen. Data for the rad52 strain (AID 147);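 also: 0% = growth of vehicle-treated control cultures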; conditions: S. cerevisiae rad52 mutant growth inhibition, active compounds read high
How it was run: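 Inhibition of yeast growth, referenced to vehicle controls, was the measured output for a strain with defective DNA damage repair.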

[7] = NCI Yeast Anticancer Drug Screen. Data for the wt1 strain (AID 149);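 also: 0% = growth of vehicle-treated wt1 cultures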; conditions: S. cerevisiae wt1 strain (SPY 50644) growth inhibition, active compounds read high
How it was run: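 Using yeast strain wt1, compound-induced growth inhibition was determined against vehicle-treated cultures.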

[8] = NCI Yeast Anticancer Drug Screen. Data for the rad50EPP+ strain (AID 151);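 also: 0% = growth of vehicle-treated control cultures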; conditions: S. cerevisiae rad50 mutant strain, active compounds read high
How it was run: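 Genetically defined yeast (rad50EPP+, DNA damage repair alteration) is grown with compound, and inhibition of growth is expressed relative to vehicle-treated controls.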

[9] = NCI Yeast Anticancer Drug Screen. Data for the mgt1 strain (AID 153); conditions: S. cerevisiae mgt1 mutant growth inhibition, active compounds read high
How it was run: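 In the mgt1 strain, test compounds were added and growth inhibition was determined relative to vehicle-treated controls.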

[10] = NCI Yeast Anticancer Drug Screen. Data for the rad50 strain (AID 155);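 also: 0% = growth of vehicle-only cultures of the same strain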; conditions: S. cerevisiae rad50 strain growth inhibition, active compounds read high
How it was run: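 Relative growth inhibition (compound vs vehicle) was measured in yeast with a defined repair-gene alteration.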

[11] = NCI Yeast Anticancer Drug Screen. Data for the mec2-1 strain (AID 157); conditions: S. cerevisiae mec2-1 strain, active compounds read high
How it was run: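 Each compound was tested on mec2-1 yeast, a strain altered in DNA damage repair or cell cycle control. Growth inhibition is reported relative to vehicle.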

[12] = NCI Yeast Anticancer Drug Screen. Data for the rad14 strain (AID 159);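 also: 0% = growth of vehicle-treated control cultures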; conditions: S. cerevisiae rad14 strain growth inhibition, active compounds read high
How it was run: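 Screen for anticancer potential: a yeast strain altered in DNA damage repair is grown with compound, and reduced growth is quantified against vehicle controls.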

[13] = NCI Yeast Anticancer Drug Screen. Data for the sgs1 mgt1 strain (AID 161);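 also: 0% = growth of cultures given vehicle only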; conditions: S. cerevisiae sgs1 mgt1 strain, active compounds read high
How it was run: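 Genetically altered yeast, compound exposure, growth inhibition relative to vehicle.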

[14] = NCI Yeast Anticancer Drug Screen. Data for the CLN2oe strain (AID 163);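 also: 0% = growth of vehicle-only control cultures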; conditions: S. cerevisiae CLN2oe strain, active compounds read high
How it was run: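 First, the altered yeast strain was treated with each compound; second, its growth was measured; finally, inhibition was derived by comparison with vehicle controls.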

[15] = NCI Yeast Anticancer Drug Screen. Data for the cln2 rad14 strain (AID 165);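 also: 0% = growth equal to vehicle treated cultures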; conditions: S. cerevisiae cln2 rad14 strain, active compounds read high
How it was run: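 Test compounds were added to cln2 rad14 yeast cultures; inhibition of growth was then determined by comparison with vehicle treatment.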

[16] = NCI Yeast Anticancer Drug Screen. Data for the bub3 strain (AID 167); conditions: S. cerevisiae bub3 mutant strain, active compounds read high
How it was run: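 Screening used yeast with an engineered genetic alteration affecting cell cycle control. Compound-exposed cultures were compared with vehicle cultures, and reduced growth was taken as inhibition.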

[17] = at 5.0 µM (retest, dose inferred, filed as 0.5)
[18] = at 50.0 µM (retest, dose inferred, filed as 5.0)

Measured: growth inhibition

Cc1cc[n+](C2=C(Nc3cccc(C(F)(F)F)c3)C(=O)c3ccccc3C2=O)cc1
inactive: [1]; at 1.2 µM 1% | [1]; at 3.7 µM 1% | [1]; at 11.0 µM 3% | [1]; at 33.0 µM 8% | [1]; at 100.0 µM 12% | [2]; at 1.2 µM 3% | [2]; at 3.7 µM -2% | [2]; at 11.0 µM 1% | [2]; at 33.0 µM 1% | [2]; at 100.0 µM 10% | [3]; at 1.2 µM 0% | [3]; at 3.7 µM -1% | [3]; at 11.0 µM 0% | [3]; at 33.0 µM 3% | [3]; at 100.0 µM 16% | [4]; [17] 3% | [4]; [18] 3% | [4]; at 50.0 µM 61.9% | [5]; at 1.2 µM 2% | [5]; at 3.7 µM -1% | [5]; at 11.0 µM 3% | [5]; at 33.0 µM 2% | [5]; at 100.0 µM 5%

Nc1ccc(Cl)cc1C(=O)c1ccccc1
active: [6]; at 100.0 µM 97% | [7]; at 100.0 µM 98% | [8]; at 100.0 µM 90% | [9]; at 100.0 µM 97% | [10]; [18] 82% | [10]; at 50.0 µM 91% | [10]; at 100.0 µM 97% | [11]; [18] 86% | [11]; at 50.0 µM 72.2% | [11]; at 100.0 µM 97% | [12]; at 100.0 µM 97% | [13]; [18] 98% | [13]; at 50.0 µM 90.7% | [14]; at 100.0 µM 97% | [15]; [18] 96% | [15]; at 50.0 µM 71.4% | [16]; [18] 96% | [16]; at 50.0 µM 88.1% | [16]; at 100.0 µM 96% | [1]; at 100.0 µM 97% | [2]; at 100.0 µM 97% | [3]; at 100.0 µM 98% | [4]; [18] 81% | [4]; at 50.0 µM 88.4% | [5]; at 100.0 µM 97%
inactive: [6]; at 1.2 µM -15% | [6]; at 3.7 µM -16% | [6]; at 11.0 µM -15% | [6]; at 33.0 µM 46% | [7]; at 1.2 µM -20% | [7]; at 3.7 µM -10% | [7]; at 11.0 µM -10% | [7]; at 33.0 µM 39% | [8]; at 1.2 µM -7% | [8]; at 3.7 µM -2% | [8]; at 11.0 µM 4% | [8]; at 33.0 µM 44% | [9]; at 1.2 µM -28% | [9]; at 3.7 µM -42% | [9]; at 11.0 µM -43% | [9]; at 33.0 µM 3% | [10]; at 1.2 µM -17% | [10]; at 3.7 µM -19% | [10]; [17] 48% | [10]; at 11.0 µM -4% | [10]; at 33.0 µM 57% | [11]; at 1.2 µM -38% | [11]; at 3.7 µM -33% | [11]; [17] 54% | [11]; at 11.0 µM -18% | [11]; at 33.0 µM 0% | [12]; at 1.2 µM -25% | [12]; at 3.7 µM -23% | [12]; at 11.0 µM -15% | [12]; at 33.0 µM 46% | [13]; [17] -19% | [14]; at 1.2 µM 5% | [14]; at 3.7 µM -5% | [14]; at 11.0 µM 5% | [14]; at 33.0 µM 20% | [15]; [17] 57% | [16]; at 1.2 µM -35% | [16]; at 3.7 µM -40% | [16]; [17] -6% | [16]; at 11.0 µM -52% | [16]; at 33.0 µM -23% | [1]; at 1.2 µM -2% | [1]; at 3.7 µM -5% | [1]; at 11.0 µM -6% | [1]; at 33.0 µM 21% | [2]; at 1.2 µM -23% | [2]; at 3.7 µM -33% | [2]; at 11.0 µM -31% | [2]; at 33.0 µM 22% | [3]; at 1.2 µM -7% | [3]; at 3.7 µM 1% | [3]; at 11.0 µM 7% | [3]; at 33.0 µM 63% | [4]; [17] 39% | [5]; at 1.2 µM -12% | [5]; at 3.7 µM -12% | [5]; at 11.0 µM -2% | [5]; at 33.0 µM 69%

Nc1ccccc1C(=O)OCCc1ccccc1
inactive: [6]; at 1.2 µM -9% | [6]; at 3.7 µM -4% | [6]; at 11.0 µM -21% | [6]; at 33.0 µM -3% | [7]; at 1.2 µM -25% | [7]; at 3.7 µM -6% | [7]; at 11.0 µM -23% | [7]; at 33.0 µM -26% | [8]; at 1.2 µM -23% | [8]; at 3.7 µM -9% | [8]; at 11.0 µM 13% | [8]; at 33.0 µM 22% | [9]; at 1.2 µM -74% | [9]; at 3.7 µM -63% | [9]; at 11.0 µM -62% | [9]; at 33.0 µM -52% | [10]; at 1.2 µM -3% | [10]; at 3.7 µM -7% | [10]; [17] 36% | [10]; at 11.0 µM -31% | [10]; at 33.0 µM 13% | [11]; at 1.2 µM -8% | [11]; at 3.7 µM -4% | [11]; [17] 38% | [11]; at 11.0 µM -6% | [11]; at 33.0 µM 13% | [11]; at 50.0 µM 48.1% | [12]; at 1.2 µM -19% | [12]; at 3.7 µM -10% | [12]; at 11.0 µM -21% | [12]; at 33.0 µM -12% | [13]; [17] -17% | [13]; at 50.0 µM 68% | [14]; at 1.2 µM 19% | [14]; at 3.7 µM 17% | [14]; at 11.0 µM 14% | [14]; at 33.0 µM -1% | [15]; [17] 62% | [15]; at 50.0 µM 44.5% | [16]; at 1.2 µM -10% | [16]; at 3.7 µM 0% | [16]; [17] 12% | [16]; at 11.0 µM -1% | [16]; at 33.0 µM 5% | [1]; at 1.2 µM -16% | [1]; at 3.7 µM -15% | [1]; at 11.0 µM 3% | [1]; at 33.0 µM -12% | [2]; at 1.2 µM -15% | [2]; at 3.7 µM -17% | [2]; at 11.0 µM -18% | [2]; at 33.0 µM -7% | [3]; at 1.2 µM -38% | [3]; at 3.7 µM -32% | [3]; at 11.0 µM -32% | [3]; at 33.0 µM -28% | [4]; [17] 34% | [5]; at 1.2 µM -58% | [5]; at 3.7 µM -22% | [5]; at 11.0 µM -29% | [5]; at 33.0 µM -24%
active: [6]; at 100.0 µM 91% | [7]; at 100.0 µM 92% | [8]; at 100.0 µM 73% | [9]; at 100.0 µM 96% | [10]; [18] 93% | [10]; at 50.0 µM 82.9% | [10]; at 100.0 µM 97% | [11]; [18] 99% | [11]; at 100.0 µM 85% | [12]; at 100.0 µM 97% | [13]; [18] 74% | [14]; at 100.0 µM 91% | [15]; [18] 76% | [16]; [18] 78% | [16]; at 50.0 µM 89.5% | [16]; at 100.0 µM 76% | [1]; at 100.0 µM 94% | [2]; at 100.0 µM 97% | [3]; at 100.0 µM 94% | [4]; [18] 87% | [4]; at 50.0 µM 85.7% | [5]; at 100.0 µM 87%
